Experimental data reported in PubChem BioAssay (NCI).
This is part of a sample that, as a whole, favours compounds with a hit. Of some 79,000 tested, about 15% had one in any assay. Values without a mark were called inactive. Active and inactive are the calls of the source. No stated cut-off is given here; in the data, active means growth inhibition above about 70%; inactive means the rest.

Key:
[1] = NCI Yeast Anticancer Drug Screen. Data for the rad50 strain (AID 155);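 further: 0% = growth of vehicle-only cultures of the same strain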; details: S. cerevisiae rad50 strain growth inhibition, stronger effect = higher value
Procedure, shortened: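 Cells are treated with compound, grown, and their growth is then scored against vehicle-only cultures of the same repair-deficient yeast strain.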

[2] = NCI Yeast Anticancer Drug Screen. Data for the mec2-1 strain (AID 157); details: S. cerevisiae mec2-1 strain, stronger effect = higher value
Procedure, shortened: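 Each compound was tested on mec2-1 yeast, a strain altered in DNA damage repair or cell cycle control. Growth inhibition is reported relative to vehicle.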

[3] = NCI Yeast Anticancer Drug Screen. Data for the sgs1 mgt1 strain (AID 161);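 further: 0% = growth of cultures given vehicle only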; details: S. cerevisiae sgs1 mgt1 strain, stronger effect = higher value
Procedure, shortened: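 Mutant yeast exposed to compound; growth scored against vehicle-only wells.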

[4] = NCI Yeast Anticancer Drug Screen. Data for the cln2 rad14 strain (AID 165);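 further: 0% = growth equal to vehicle treated cultures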; details: S. cerevisiae cln2 rad14 strain, stronger effect = higher value
Procedure, shortened: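 Test compounds were added to cln2 rad14 yeast cultures; inhibition of growth was then determined by comparison with vehicle treatment.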

[5] = NCI Yeast Anticancer Drug Screen. Data for the bub3 strain (AID 167); details: S. cerevisiae bub3 mutant strain, stronger effect = higher value
Procedure, shortened: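 Part of a panel of yeast mutants defective in DNA damage repair or cell cycle regulation. Each strain is grown with compound, and inhibition is calculated relative to solvent-treated cultures.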

[6] = NCI Yeast Anticancer Drug Screen. Data for the mlh1 rad18 strain (AID 175); details: S. cerevisiae mlh1 rad18 strain growth inhibition, stronger effect = higher value
Procedure, shortened: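 Inhibition values reflect reduced growth of mutant yeast versus vehicle-treated controls following compound exposure; the mutations affect DNA damage repair.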

[7] = at 5.0 µM (retest, dose inferred, filed as 0.5)
[8] = at 50.0 µM (retest, dose inferred, filed as 5.0)

Row | Structure (SMILES) | growth inhibition [1, 7] | growth inhibition [1, 8] | growth inhibition ([1]; at 50.0 µM) | growth inhibition [2, 7] | growth inhibition [2, 8] | growth inhibition ([2]; at 50.0 µM) | growth inhibition [3, 7] | growth inhibition [3, 8] | growth inhibition ([3]; at 50.0 µM) | growth inhibition [4, 7] | growth inhibition [4, 8] | growth inhibition ([4]; at 50.0 µM) | growth inhibition [5, 7] | growth inhibition [5, 8] | growth inhibition ([5]; at 50.0 µM) | growth inhibition [6, 7] | growth inhibition [6, 8] | growth inhibition ([6]; at 50.0 µM)
1 | NCCCCC(N)C(=O)Nc1ccc2ccccc2c1 (configuration not stated) | -1% | 91% (active) | 99% (active) | -41% | 37% | 99% (active) | 0% | 75% (active) | 99.2% (active) | 1% | 24% | 82.8% (active) | -9% | 71% (active) | 99.3% (active) | 0% | 83% (active) | 99% (active)
2 | CN(C(=O)c1ccccc1)C1(COC(=O)c2ccccc2)CCCCC1 | -6% | 3% | 16.1% | -28% | -9% | -5.95% | -25% | -11% | -2.75% | 1% | 1% | 21.3% | 21% | 28% | 65.7% | 16% | 6% | 9.9%
3 | Cc1ccc(S(=O)(=O)Nn2c(S)c(C#N)c(-c3ccc([N+](=O)[O-])cc3)c(C#N)c2=O)cc1 | 25% | 59% | 49.6% | 8% | 35% | 46.6% | 24% | 78% (active) | 72.3% (active) | 43% | 43% | 29.8% | 45% | 65% | 54.6% | 19% | 46% | 59%
4 | O=C(O)Cc1ccc2c3c(cccc13)CC2 | 44% | 90% (active) | 88.1% (active) | 12% | 94% (active) | 91.8% (active) | 20% | 78% (active) | 91.2% (active) | 23% | 77% (active) | 90.2% (active) | 16% | 86% (active) | 92.2% (active) | 27% | 91% (active) | 92.8% (active)
5 | c1ccc2cc3c(ccc4cccc[n+]43)cc2c1 | 17% | 28% | 34.3% | 20% | 52% | 18% | 23% | 53% | 35.6% | 30% | 29% | 71.5% (active) | -4% | 8% | 27.7% | 10% | 45% | 29.9%
6 | O=C(NN1C(=O)C(Cl)C1c1ccc(O)cc1)c1ccccc1O (configuration not stated) | -4% | 78% (active) | 79.5% (active) | 13% | 79% (active) | 61% | 0% | 72% (active) | 69.9% | 13% | 63% | 44% | 11% | 90% (active) | 71.1% (active) | 20% | 91% (active) | 67.7%
7 | COC(=O)C(=Cc1c[nH]c2ccccc12)C(=O)OC | -12% | 0% | 11.6% | 4% | 2% | 30.3% | -1% | -6% | 4.55% | -1% | -4% | 16.3% | -3% | 2% | 10.6% | -18% | -17% | 10.8%
8 | O=[N+]([O-])c1ccc2c(c1)/C(=C/c1ccccc1O)c1ccccc1-2 | 66% | 91% (active) | 92.7% (active) | 81% (active) | 93% (active) | 90.5% (active) | 69% | 92% (active) | 88.5% (active) | 52% | 87% (active) | 84.3% (active) | 42% | 91% (active) | 92% (active) | 89% (active) | 91% (active) | 90.2% (active)
9 | COc1ccc(C2=CCC3C4CC=C5CC(O)CCC5(C)C4CCC23C)s1 (configuration not stated) | 0% | 13% | 59.7% | -17% | 63% | 64.1% | -23% | 82% (active) | 59.6% | -3% | 18% | 53.5% | -1% | 30% | 66% | 19% | 75% (active) | 94.7% (active)
10 | C=C1C[C@H](O)[C@H]2C(C[Se]c3ccccc3)C(=O)O[C@@H]2[C@H]2[C@H](C)C(O)C[C@@H]12 (some centres not stated) | 2% | 35% | 43.6% | 2% | -7% | 20.6% | 9% | 61% | 17.2% | -2% | 8% | -32.1% | -5% | 21% | 21.8% | 0% | 32% | 86.5% (active)
11 | CC(=O)Oc1ccc(N2C(=O)C=CC2=O)cc1 | 86% (active) | 99% (active) | 98.8% (active) | 81% (active) | 100% (active) | 99.1% (active) | 67% | 99% (active) | 52% | 56% | 100% (active) | 54.2% | 87% (active) | 99% (active) | 99% (active) | 41% | 100% (active) | 52.5%
12 | O=C1C(Cl)=CC(=NCl)C=C1Cl | 59% | 83% (active) | 89.1% (active) | 53% | 91% (active) | 91% (active) | 27% | 98% (active) | 91.9% (active) | 47% | 100% (active) | 85% (active) | 84% (active) | 95% (active) | 89.8% (active) | 28% | 86% (active) | 89% (active)
13 | O=C(c1ccc(Cl)cc1)c1ccc([N+](=O)[O-])cc1 | 13% | -4% | 5.35% | -4% | 1% | -16.4% | 4% | -14% | 4.6% | -3% | 1% | -2.2% | 3% | 31% | 74.5% (active) | -3% | 7% | 8.05%
14 | CC1=C(C(=O)Nc2ccccc2C)C(c2ccccc2F)C(C(=O)Nc2ccccc2C)=C(C)N1 | 1% | 6% | 29.6% | 3% | 8% | 41.9% | -2% | 6% | 6.6% | -2% | -6% | -23.1% | 1% | 2% | 20.2% | 1% | 8% | 47.7%
15 | NC(=O)N/N=C/c1ccc(Cl)s1 | 4% | 42% | 94.4% (active) | 4% | 21% | 59% | 2% | 31% | 88.8% (active) | -1% | 10% | 52.5% | 3% | 35% | 82.5% (active) | 1% | 31% | 89.2% (active)
16 | CC(NCCO)c1ccc2ccccc2c1 (configuration not stated) | 0% | 8% | 2.15% | 3% | -4% | -13.2% | -10% | -6% | 2.3% | 3% | -3% | 30.7% | 3% | -1% | -14.9% | -1% | 8% | -3.8%
17 | Cc1scnc1C(C#N)(c1ccccc1)c1ccccc1 | 9% | 97% (active) | 98.5% (active) | 4% | 98% (active) | 98.5% (active) | 4% | 98% (active) | 98.7% (active) | 8% | 98% (active) | 98.5% (active) | 9% | 97% (active) | 98.8% (active) | 7% | 97% (active) | 98.5% (active)
18 | Oc1ccc(C2CCCCC2)c(O)c1 | -2% | 42% | 75.5% (active) | 2% | 53% | 61.4% | 7% | 37% | 66% | 30% | 45% | 65.8% | 7% | 66% | 67.3% | 2% | 72% (active) | 65.8%
19 | COC(=O)c1ccc(SCC(=O)c2ccc([N+](=O)[O-])o2)cc1 | 4% | 90% (active) | 97% (active) | 4% | 98% (active) | 98% (active) | 5% | 81% (active) | 79.3% (active) | -4% | 96% (active) | 95.3% (active) | -5% | 46% | 60.4% | 2% | 79% (active) | 98.5% (active)
